{
  "source": "PubChem BioAssay (NCI)",
  "note": "About 79,000 compounds went through this panel and 15% of them were active in at least one assay; those are over-represented in the sample as a whole. Values without a mark were called inactive. Cut-off read from the data, not from the text of the source: active = growth inhibition above about 70%; inactive = the rest.",
  "data": [
    {"test": "NCI Yeast Anticancer Drug Screen. Data for the rad52 strain (AID 147);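 note: 0% = growth of vehicle-treated control cultures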", "conditions": "S. cerevisiae rad52 mutant growth inhibition; at 1.2 µM; hits give high values", "in_short": "(§1)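 Here a repair-compromised yeast strain receives each compound; its growth is then quantified and normalised to vehicle-only controls.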", "units": {"growth inhibition": "%"}, "values": [
      {"compound": "COc1ccc2nc3cccc([N+](=O)[O-])c3c(NCCNCCN(C)C)c2c1", "growth inhibition": -4},
      {"compound": "Cc1cccc(/C=N/NC(=S)NC2CCCCC2)n1", "growth inhibition": -8},
      {"compound": "COC(=O)C(=O)c1c(-c2ccc(Cl)c(Cl)c2)[nH]c2[nH]n(-c3ccccc3)c(=O)c2c1=O", "growth inhibition": -2},
      {"compound": "c1ccc([P+](CCN2Cc3ccccc3C2)(c2ccccc2)c2ccccc2)cc1", "growth inhibition": 29},
      {"compound": "Cc1cc(C)c2[s+]snc2c1", "growth inhibition": 12},
      {"compound": "CC(C)(Br)C(=O)/C=C/c1ccccc1", "growth inhibition": 8},
      {"compound": "Cc1ccc(S(=O)(=O)NC(=O)C2C(=O)CC3(CCCCC3)CC2=O)cc1", "growth inhibition": -22},
      {"compound": "NC(=S)N1N=C2c3ccccc3CC[C@H]2[C@@H]1c1ccc(Cl)cc1", "growth inhibition": 26},
      {"compound": "O=[N+]([O-])/C=C/c1cc2ccc3ccccc3c2[nH]1", "growth inhibition": 27},
      {"compound": "O=C1C(=C2CCCC2)CCC1CN1CCCCC1", "note": "(configuration not stated)", "growth inhibition": 3},
      {"compound": "OC(CC(O)(C(F)(F)F)C(F)(F)F)c1ccc(C(O)CC(O)(C(F)(F)F)C(F)(F)F)cc1", "note": "(configuration not stated)", "growth inhibition": 47},
      {"compound": "COc1cc2c(cc1OC)[C@@H](Nc1ccc(C#N)cc1)C1COC(=O)[C@@H]1C2c1cc(OC)c(O)c(OC)c1", "note": "(some centres not stated)", "growth inhibition": 14},
      {"compound": "O=c1cccccc1[O-].O=c1cccccc1[O-].O=c1cccccc1[O-].[Eu+3]", "growth inhibition": 2},
      {"compound": "O=C1c2ccccc2C(=O)c2sc(Nc3ccccc3Cl)nc21", "growth inhibition": -11},
      {"compound": "NC(CCCCCCCCCCCCC(N)C(=O)c1ccccc1)C(=O)c1ccccc1", "note": "(configuration not stated)", "growth inhibition": -3},
      {"compound": "CC1=C(C)C(=O)C2=C(OCCO2)C1=O", "growth inhibition": -6},
      {"compound": "c1ccc(-c2cc(C3CO3)c3ccccc3n2)cc1", "note": "(configuration not stated)", "growth inhibition": -1},
      {"compound": "S=C1C(=Nc2ccccc2)N(c2ccccc2)/C(=N\\c2ccccn2)N1c1ccccc1", "growth inhibition": -2},
      {"compound": "CCC(OC(C)=O)C1CC(C(C)C)CCC1C", "note": "(configuration not stated)", "growth inhibition": 1},
      {"compound": "CC(C)=CCc1c2c(c(O)c3c(=O)c(-c4ccc(O)c(O)c4)coc13)C=CC(C)(C)O2", "growth inhibition": -32},
      {"compound": "O=C(NC(N1CCN(c2cc3c(cc2F)c(=O)c(C(=O)O)cn3C2CC2)CC1)(C(F)(F)F)C(F)(F)F)c1ccccc1", "growth inhibition": -2},
      {"compound": "Fc1cc(F)c(F)c(S)c1F", "growth inhibition": -44},
      {"compound": "COc1ccc2cc3c4cc5c(cc4cc[n+]3cc2c1OC)OCO5", "growth inhibition": 22},
      {"compound": "CCCCCCCCNCCCCCCCC", "growth inhibition": 4},
      {"compound": "Nc1cc(Cl)ccc1Nc1ccccc1", "growth inhibition": -25},
      {"compound": "O=C(/C(=C/c1ccc(O)cc1)c1ccccc1)c1ccccc1", "growth inhibition": -52},
      {"compound": "O=Cc1ccccc1C=O", "growth inhibition": -13},
      {"compound": "C1=CCN([B-](c2ccccc2)[C+]2CCCCC2)C=C1", "growth inhibition": -3},
      {"compound": "CC/C(=C(\\c1ccccc1)c1ccc(OCC[N+](C)(C)C)cc1)c1ccccc1", "growth inhibition": 0},
      {"compound": "O=S(=O)(c1cccc(C(F)(F)F)c1)N1c2ccccc2-n2cccc2C1c1cccnc1", "note": "(configuration not stated)", "growth inhibition": -23},
      {"compound": "Nc1ccc2c(c1)C(=O)c1c(F)cccc1-2", "growth inhibition": -3},
      {"compound": "CN(C)/C(=N/C(=S)Nc1ccccc1)SCc1ccccc1", "growth inhibition": -3},
      {"compound": "CCN(CC)C(=S)N/N=C(\\C)c1ccccc1O", "growth inhibition": -36},
      {"compound": "CC(C)OC(=O)NNc1cc(Cl)ccc1Cl", "growth inhibition": 0},
      {"compound": "CC(C)CCC[C@@H](C)[C@H]1CC[C@H]2[C@@H]3CC[C@H]4C[C@H](N)CC[C@]4(C)[C@H]3CC[C@]12C", "growth inhibition": -2},
      {"compound": "O=C1c2ccccc2-c2ccc(N=Cc3ccccc3)cc21", "growth inhibition": -6}
    ]},
    {"test": "NCI Yeast Anticancer Drug Screen. Data for the rad52 strain (AID 147);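 note: 0% = growth of vehicle-treated control cultures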", "conditions": "S. cerevisiae rad52 mutant growth inhibition; at 3.7 µM; hits give high values", "in_short": "as §1", "units": {"growth inhibition": "%"}, "values": [
      {"compound": "COc1ccc2nc3cccc([N+](=O)[O-])c3c(NCCNCCN(C)C)c2c1", "growth inhibition": -3},
      {"compound": "Cc1cccc(/C=N/NC(=S)NC2CCCCC2)n1", "growth inhibition": -9},
      {"compound": "COC(=O)C(=O)c1c(-c2ccc(Cl)c(Cl)c2)[nH]c2[nH]n(-c3ccccc3)c(=O)c2c1=O", "growth inhibition": -5},
      {"compound": "c1ccc([P+](CCN2Cc3ccccc3C2)(c2ccccc2)c2ccccc2)cc1", "growth inhibition": 54},
      {"compound": "Cc1cc(C)c2[s+]snc2c1", "growth inhibition": 7},
      {"compound": "CC(C)(Br)C(=O)/C=C/c1ccccc1", "growth inhibition": 21},
      {"compound": "Cc1ccc(S(=O)(=O)NC(=O)C2C(=O)CC3(CCCCC3)CC2=O)cc1", "growth inhibition": -37},
      {"compound": "NC(=S)N1N=C2c3ccccc3CC[C@H]2[C@@H]1c1ccc(Cl)cc1", "growth inhibition": 31},
      {"compound": "O=[N+]([O-])/C=C/c1cc2ccc3ccccc3c2[nH]1", "growth inhibition": 66},
      {"compound": "O=C1C(=C2CCCC2)CCC1CN1CCCCC1", "note": "(configuration not stated)", "growth inhibition": 16},
      {"compound": "OC(CC(O)(C(F)(F)F)C(F)(F)F)c1ccc(C(O)CC(O)(C(F)(F)F)C(F)(F)F)cc1", "note": "(configuration not stated)", "growth inhibition": 64},
      {"compound": "COc1cc2c(cc1OC)[C@@H](Nc1ccc(C#N)cc1)C1COC(=O)[C@@H]1C2c1cc(OC)c(O)c(OC)c1", "note": "(some centres not stated)", "growth inhibition": 52},
      {"compound": "O=c1cccccc1[O-].O=c1cccccc1[O-].O=c1cccccc1[O-].[Eu+3]", "growth inhibition": 3},
      {"compound": "O=C1c2ccccc2C(=O)c2sc(Nc3ccccc3Cl)nc21", "growth inhibition": 42},
      {"compound": "NC(CCCCCCCCCCCCC(N)C(=O)c1ccccc1)C(=O)c1ccccc1", "note": "(configuration not stated)", "growth inhibition": -4},
      {"compound": "CC1=C(C)C(=O)C2=C(OCCO2)C1=O", "growth inhibition": -8},
      {"compound": "c1ccc(-c2cc(C3CO3)c3ccccc3n2)cc1", "note": "(configuration not stated)", "growth inhibition": 5},
      {"compound": "S=C1C(=Nc2ccccc2)N(c2ccccc2)/C(=N\\c2ccccn2)N1c1ccccc1", "growth inhibition": 1},
      {"compound": "CCC(OC(C)=O)C1CC(C(C)C)CCC1C", "note": "(configuration not stated)", "growth inhibition": 2},
      {"compound": "CC(C)=CCc1c2c(c(O)c3c(=O)c(-c4ccc(O)c(O)c4)coc13)C=CC(C)(C)O2", "growth inhibition": -19},
      {"compound": "O=C(NC(N1CCN(c2cc3c(cc2F)c(=O)c(C(=O)O)cn3C2CC2)CC1)(C(F)(F)F)C(F)(F)F)c1ccccc1", "growth inhibition": 1},
      {"compound": "Fc1cc(F)c(F)c(S)c1F", "growth inhibition": -10},
      {"compound": "COc1ccc2cc3c4cc5c(cc4cc[n+]3cc2c1OC)OCO5", "growth inhibition": 48},
      {"compound": "CCCCCCCCNCCCCCCCC", "growth inhibition": 18},
      {"compound": "Nc1cc(Cl)ccc1Nc1ccccc1", "growth inhibition": -22},
      {"compound": "O=C(/C(=C/c1ccc(O)cc1)c1ccccc1)c1ccccc1", "growth inhibition": -55},
      {"compound": "O=Cc1ccccc1C=O", "growth inhibition": -11},
      {"compound": "C1=CCN([B-](c2ccccc2)[C+]2CCCCC2)C=C1", "growth inhibition": -4},
      {"compound": "CC/C(=C(\\c1ccccc1)c1ccc(OCC[N+](C)(C)C)cc1)c1ccccc1", "growth inhibition": 68},
      {"compound": "O=S(=O)(c1cccc(C(F)(F)F)c1)N1c2ccccc2-n2cccc2C1c1cccnc1", "note": "(configuration not stated)", "growth inhibition": 7},
      {"compound": "Nc1ccc2c(c1)C(=O)c1c(F)cccc1-2", "growth inhibition": 5},
      {"compound": "CN(C)/C(=N/C(=S)Nc1ccccc1)SCc1ccccc1", "growth inhibition": -4},
      {"compound": "CCN(CC)C(=S)N/N=C(\\C)c1ccccc1O", "growth inhibition": -42},
      {"compound": "CC(C)OC(=O)NNc1cc(Cl)ccc1Cl", "growth inhibition": 18},
      {"compound": "CC(C)CCC[C@@H](C)[C@H]1CC[C@H]2[C@@H]3CC[C@H]4C[C@H](N)CC[C@]4(C)[C@H]3CC[C@]12C", "growth inhibition": 2},
      {"compound": "O=C1c2ccccc2-c2ccc(N=Cc3ccccc3)cc21", "growth inhibition": -8}
    ]}
  ]
}
